# Measurements as given in PubChem BioAssay (NCI).
# Where “and” joins values, the source holds several entries; their conditions need not be identical. Equal entries are not always repeated. The panel holds about 83,000 compounds, 20% with a hit somewhere; the sample as a whole holds those more often.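 How to read the values: 0–100, growth inhibition (40 = 60% inhibited); 0, no net growth; -100 to 0, cell death (-40 = 40% of starting cells died; -100 = all dead).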 Calls of active or inactive are those of the source.
# System: TK-10 renal
# Assay: NCI-60 one-dose screen, 48 h (100 = growth as untreated, 0 = no growth, -100 = all killed)
# Conditions: 2.5 µM
# Method: Growth inhibition of the TK-10 human tumor cell line is measured as a screen for anti-cancer activity. Cells are grown in 96 well plates and exposed to the test compound for 48 hours. Compounds are tested at a single concentration, which is 10^-5 M for most compounds. The reported endpoint is percent growth (GI% or GIPRCNT), where numbers from 0 - 100% represent growth inhibition, and numbers from -100% - 0 represent cell death. For example, a value of 40 represents 60% growth inhibition. A value of 0 means no net growth occurred over the course of the experiment. A value of -40 indicates 40% of cells at the beginning of the experiment died by the end of the experiment. A value of -100 means all cells are dead at the end of the experiment.
# NCI-60 Human Tumor Cell Lines Screen was performed using the standard one-dose NCI protocol, which is described in more detail at https://dtp.cancer.gov/discovery_development/nci-60/default.htm.
# Compounds with GIPRCNT values below 10 were considered active. Activity score was based on GIPRCNT using the following formula: […]
# Score is 0 for GIPRCNT values of 100 or above, 50 for GIPRCNT values of 0, and 100 for GIPRCNT values of -100.
row,Structure (SMILES),growth
1,Cc1c(N)nc([C@H](CC(N)=O)NC[C@H](N)C(N)=O)nc1C(=O)N[C@H](C(=O)N[C@H](C)[C@@H](O)[C@H](C)C(=O)N[C@H](C(=O)NCCc1nc(-c2nc(C(=O)NCCC[S+](C)C)cs2)cs1)[C@@H](C)O)C(OC1OC(CO)C(O)C(O)C1OC1OC(CO)C(O)C(OC(N)=O)C1O)c1cnc[nH]1 (some centres not stated),89.5% (inactive)

# Same assay, conditions: 10 µM
row,Structure (SMILES),growth
1,CCOC(=O)C(NC(=O)C(Cc1ccc(N(CCCl)CCCl)cc1)NC(C)=O)C(C)C (configuration not stated),95.5% (inactive)
2,CC[n+]1c(-c2ccccc2)c2cc(N)ccc2c2ccc(N)cc21,42% (inactive)
3,CC1=C(CO)C2=C(C)C3(CC3)[C@@](C)(O)C(=O)C2=C1,-23.3% (active)
4,NCCc1ccc(OCc2ccccc2)c(OCc2ccccc2)c1,107% (inactive)
5,CC[C@@]1(O)C[C@H](OC2CC(N(C)C)C(OC3CC(O)C(OC4CCC(=O)C(C)O4)C(C)O3)C(C)O2)c2c(cc3c(c2O)C(=O)c2c(O)ccc(O)c2C3=O)[C@H]1C(=O)OC (some centres not stated),6.04% (active)
6,CC[C@](O)(C(=O)O)c1cc2n(c(=O)c1CO)Cc1cc3ccccc3nc1-2,6.69% (active)
7,COc1cccc2c1cc([N+](=O)[O-])c1c(C(=O)O)cc3c(c12)OCO3,30.8% (inactive) and 99.6% (inactive)
8,Oc1cc[c]([Hg][Cl])cc1,110% (inactive)
9,CC[C@@]1(O)C(=O)OCc2c1cc1n(c2=O)Cc2cc3ccccc3nc2-1,-8.5% (active)
10,CCC1(O)CC(OC2CC(N(C)C)C(OC3CC4OC5CC(=O)C(C)OC5OC4C(C)O3)C(C)O2)c2c(cc3c(c2O)C(=O)c2c(O)ccc(O)c2C3=O)C1C(=O)OC (configuration not stated),-28.7% (active)
11,COC1CC(CC2CCC(C)C(C(C)C(=O)O)O2)OC2(OC(C)(C3CCC(C)(C4OC(C5OC(O)(CO)C(C)CC5C)CC4C)O3)CC2C)C1C (configuration not stated),4.27% (active)
12,COc1ccc(OC)c(/C=C/[N+](=O)[O-])c1,-31.9% (active)
13,CC[C@@]1(O)C[C@H](OC2CC(N(C)C)C(O)C(C)O2)c2c(O)c3c(c(O)c2[C@H]1OC1CC(N(C)C)C(O)C(C)O1)C(=O)c1cccc(O)c1C3=O (some centres not stated),-24.9% (active)
14,CCC(=O)OC1CCn2c1nc1c2C(=O)C(C)=C(N2CC2)C1=O (configuration not stated),-5.86% (active)
15,C[C@H]1CCC/C=C/[C@@H]2C[C@H](O)C[C@H]2[C@H](O)/C=C/C(=O)O1,-31.1% (active)
16,CC1=C2C(=O)[C@H]3[C@@H](CC=C4C[C@@H](O)CC[C@@]43C)[C@@H]2CC[C@]12O[C@@H]1C[C@H](C)CN[C@H]1[C@H]2C,108% (inactive)
17,COc1ccccc1/C=C(/C)[N+](=O)[O-],75.2% (inactive) and 95% (inactive)
18,Oc1cccc2cccnc12,113% (inactive) and 98.5% (inactive) and 104% (inactive)
19,CC(=O)O[C@H]1C[C@@H]2OC3C=C(C)CCC3(C)[C@@]1(C)[C@@]21CO1 (some centres not stated),-18.9% (active) and -20.4% (active)
20,O=C1c2ccccc2C(=O)C(Cl)C1Cl (configuration not stated),-97.4% (active)
21,S=C(SSC(=S)N1CCCCC1)N1CCCCC1,109% (inactive)
22,Cc1ccc(C(=O)OC(C(=O)O)C(OC(=O)c2ccc(C)cc2)C(=O)O)cc1 (configuration not stated) (tested in a mixture with another compound),93.2% (inactive)
23,CN1CCN(c2ccc([N+](=O)[O-])c3no[n+]([O-])c23)CC1,-95.4% (active)
24,Cc1cc(N=Nc2ccccc2C)ccc1N,124% (inactive)
25,C[C@]12CC[C@H](O)CC1=CC[C@@H]1[C@@H]2CC[C@]2(C)C(=O)CC[C@@H]12,96.2% (inactive)
26,CO[C@H](/C(C)=C/C=C/C(C)=C/c1coc(C)n1)[C@H](C)[C@H]1C[C@@H](O)[C@@]2(C)O[C@H]2/C=C/[C@@H](C)[C@@H]2C[C@@H](CC(=O)O2)C[C@H]2O[C@@H]2C(=O)O1,37.2% (inactive)
27,COC1=C(C)C(=O)C2=C(C1=O)C(CO)N1C(C#N)C3CC4C(C1C2N1CCOC41)N3C (configuration not stated),-28.8% (active)

# Same assay, conditions: 25 µM
row,Structure (SMILES),growth
1,Cc1c(N)nc([C@H](CC(N)=O)NC[C@H](N)C(N)=O)nc1C(=O)N[C@H](C(=O)N[C@H](C)[C@@H](O)[C@H](C)C(=O)N[C@H](C(=O)NCCc1nc(-c2nc(C(=O)NCCC[S+](C)C)cs2)cs1)[C@@H](C)O)C(OC1OC(CO)C(O)C(O)C1OC1OC(CO)C(O)C(OC(N)=O)C1O)c1cnc[nH]1 (some centres not stated),42.4% (inactive) and -73.8% (active)

# Same assay, conditions: 100 µM
row,Structure (SMILES),growth
1,COc1cccc2c1cc([N+](=O)[O-])c1c(C(=O)O)cc3c(c12)OCO3,-10.4% (active) and -42.6% (active)
2,S=C(SSC(=S)N1CCCCC1)N1CCCCC1,-61.8% (active)
3,CC1CCC2(NC1)OC1CC3C4CCC5CC(OC6OC(CO)C(OC7OC(CO)C(O)C(OC8OCC(O)C(O)C8O)C7OC7OC(CO)C(O)C(O)C7O)C(O)C6O)CCC5(C)C4CCC3(C)C1C2C (configuration not stated),-97.4% (active) and -87.3% (active)
